Records with an inconclusive call do not appear. Calls of active or inactive are those of the source. Calls follow the shape of the dose curve; as a rule, active = well fitted cell-killing curve with a large enough effect in the repeat runs; inconclusive = weak or mixed curves, or effect the other way; inactive = no such curve, though single readings can be large or run the other way.
Experiment: qHTS assay to identify small molecule antagonists of the glucocorticoid receptor (GR) signaling pathway - cell viability counter screen (AID 720693); also: nearly all actives have a fitted effect of over 55% in size
Conditions: GR-bla HeLa viability, CellTiter-Glo luminescence, 18 h, with 5 nM dexamethasone present; series mostly up to 58.5 µM
Excerpt: National Center for Advancing Translational Sciences [NCATS]
NIH Chemical Genomics Center [NCGC]
U.S. Environmental Protection Agency [EPA]
National Institutes of Environmental Health Sciences [NIEHS]
National Toxicology Program [NTP]
U.S. Food and Drug Administration [FDA]
The Glucocorticoid receptor (GR) is one of the members of the nuclear receptor family of ligand-dependent transcription factors. GR plays a critical role in carbohydrate, protein and lipid metabolisms and programmed cell death. CellSensor GR-bla HeLa cell line (Invitrogen) contains a beta-lactamase reporter gene under the control of the glucocorticoid response element stably integrated into HeLa cells, a cervical cancer cell line that expresses glucocorticoid receptor. The activation of the reporter gene under culture conditions can be detected by fluorescence intensity. This cell line has been used to screen the Tox21 10K compound library and to identify the compounds that inhibit the GR signaling. The cytotoxicity of the Tox21 compound library against the GR-bla HeLa cell line was tested in parallel by measuring the cell viability using CellTiter-Glo assay in the same wells.
Tox21 Assay Protocol Summary:
The GR-bla HeLa cells were dispensed at 1500 cells/5 ul/well in 1536-well black wall/clear bottom plates using a Multidrop Combi (ThermoFisher Scientific, Waltham, MA) dispenser. After the assay plates were incubated at a 37 C/5% CO2 incubator for 4 hours, 23 nL of compounds dissolved in DMSO, positive controls or DMSO only was transferred to the assay plate by a pintool station (Kalypsys, San Diego, CA), followed by addition of 1 uL of dexamethasone (5 nM, final concentration in the well). The plates were incubated at 37 C for 18 hours. After 1 uL of LiveBLAzerTM B/G FRET substrate was added using a Flying Reagent Dispenser (Aurora Discovery, San Diego, CA), the plates were incubated at room temperature (RT) for 2 hours, and fluorescence intensity was measured by an Envision plate reader (PerkinElmer, Shelton, CT). After measurement of bla assay, 3 ul CellTiter-Glo (Promega, Madison, WI) was added to measure the cytotoxicity and the plates were then incubated at RT for 30 min. The luminescence was measured using a ViewLux (Perkin Elmer) plate reader.

| Structure (SMILES) | outcome |
| --- | --- |
| O=C1C=CC(=O)O1 | inactive |
| CCOc1ccc(OCC)c(Cl)c1 | inactive |
| CC(=O)OC1C2(C)CCC(C2)C1(C)C (stereo not given) | inactive |
| CN1CCN(c2c(F)cc3c(=O)c(C(=O)O)cn(CCF)c3c2F)CC1 | inactive |
| CCOC(=O)[C@H](CCc1ccccc1)N[C@@H](C)C(=O)N1Cc2cc(OC)c(OC)cc2C[C@H]1C(=O)O | inactive |
| CC/C=C\CCOC(=O)C(C)C | inactive |
| CC(=O)Oc1cc(C(C)C)c(OCCN(C)C)cc1C | inactive |
| C1CCOC1 | inactive |
| CCOc1ccccc1N | inactive |
| O=[N+]([O-])c1nccn1CO[C@@H](CO)[C@H](O)CO | inactive |
| CCN(CC)CC1CCCCN1CC(=O)N1c2ccccc2C(=O)Nc2cccnc21 (stereo not given) | inactive |
| Cc1cc2nc(N)sc2cc1C | inactive |
| CCCCOc1cc(C(=O)NCCN(CC)CC)c2ccccc2n1 | inactive |
| Cc1c(-c2ccccc2)oc2c(C(=O)OCCN3CCCCC3)cccc2c1=O | inactive |
| Cc1cc(NS(=O)(=O)c2ccc(N)cc2)nc(C)n1 | inactive |
| CCOC(=O)c1ccccc1O | inactive |
| CC(=O)OC(C)OC(C)=O | inactive |
| NS(=O)(=O)c1cc(-c2nn[nH]n2)c(NCc2cccs2)cc1Cl | inactive |
| CCC(=O)c1ccc2c(c1)N(CCCN(C)C)c1ccccc1S2 | inactive |
| Nc1ccc(Oc2ccc(N)c(N)c2)cc1 | inactive |

| Structure (SMILES) | outcome |
| --- | --- |
| CC(C)S | inactive |
| CC(C)Nc1nc(N)nc(Cl)n1 | inactive |
| CC(C)(C)C1CCCCC1=O (stereo not given) | inactive |
| CCOC(=O)CS | inactive |
| C[C@]12C(=O)OC(=O)[C@H]1[C@H]1C=C[C@@H]2C1 | inactive |
| C[C@@H]1CN(c2c(F)c(F)c3c(=O)c(C(=O)O)cn(C4CC4)c3c2F)C[C@H](C)N1 | inactive |
| CC1(C)C(=O)N(Cl)C(=O)N1Br | inactive |
| C=Cc1ccccc1 | inactive |
| C[C@]12CCC(=O)C=C1CC[C@@H]1[C@@H]2CC[C@@]2(C)[C@H]1CC[C@]2(O)C(=O)CO | inactive |
| CC(C)NCC(O)COc1ccc(CCOCC2CC2)cc1 (stereo not given) | inactive |
| COC(=O)C(C)O (stereo not given) | inactive |
| CCCc1c2oc(C(=O)O)cc(=O)c2cc2c(=O)cc(C(=O)O)n(CC)c12 | inactive |
| C=CC(C)(O)CC/C=C(\C)CCC=C(C)C (stereo not given) | inactive |
| Cc1ccc(C)c(N)c1 | inactive |
| O=C(CC(=O)C(F)(F)F)c1ccccc1 | inactive |
| C=C(C)C(=O)OCCOP(=O)(O)O | inactive |
| CCN1CC(CCN2CCOCC2)C(c2ccccc2)(c2ccccc2)C1=O (stereo not given) | inactive |
| CCN(O)CC | inactive |
| COc1ccccc1N1CCN(CCCNc2cc(=O)n(C)c(=O)n2C)CC1 | inactive |
| COc1ccc2nc(NC(=O)Nc3ccccc3)sc2c1 | inactive |
